From PubChem BioAssay (NCATS)
Values without a mark were called inactive. Calls come from the whole dose curve; as a rule, active = well fitted cell-killing curve with a large enough effect; inconclusive = small, poorly fitted or top-dose-only effect; inactive = flat fitted curve, though single readings scatter.

experiment: Cell Viability - LYMP1-003 - Assay at 24 hr (AID 963); details: LYMP1-003 lymphoblastoid cell viability; series mostly up to 92.2 µM; viability change, negative = cytotoxic: at the top concentration;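 note: plate controls were DMSO only for no effect and tetraoctylammonium bromide positive control for full effect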
From the text: NIH Chemical Genomics Center [NCGC]
NIH Molecular Libraries Screening Centers Network [MLSCN]
National Institutes of Environmental Health Sciences [NIEHS]
National Toxicology Program [NTP]
We have developed a 1536-well cell-based assay for quantitative high throughput screening (qHTS) against a number of cell lines to determine in vitro cytotoxicity of small molecules. This particular assay uses a human lymphoblastoid cell line (LYMP1-003) purchased from Coriell Institute for Medical Research.
NCGC Assay Protocol Summary:
The CellTiter-Glo luminescent cell viability assay (Promega) is a homogeneous method to measure the number of viable cells in culture. The end point readout of this assay is based on quantitation of intracellular ATP, an indicator of metabolic activity, using the luciferase reaction. Luciferase catalyzes the oxidation of beetle Luciferin to oxyluciferin and light in the presence of ATP. The luminescent signal is proportional to amount of ATP present.
Using the CellTiter-Glo luminescent cell viability assay, the amount of cellular ATP was measured in the lymphoblastoid cell line with complete culture medium following compound treatment for 24 hours. The assay was performed in opaque white Kalypsys 1536-well plates. In the screen, tetraoctylammonium bromide was used as positive control. Library compounds were measured for their ability to cause acute toxicity in the cell line, as reflected by a decrease in intracellular ATP levels, in a concentration-dependent manner. […] AC50 values were determined from concentration-response data modeled with the standard Hill equation.
qHTS protocol for CellTiter Glo lymphoblastoid cellular assay
[Step] [Parameter] [Value] [Description]
1. Reagent; 5 uL; 2500 lymphoblastoid cells/well
2. Time; 5 hr; 37 C incubation
4. Controls; 23 nL; Tetraoctylammonium bromide 6.4pM to 92 uM
5. Time; 24 hr; 37 C incubation
6. Reagent; 5 uL; CellTiter Glo reagent
7. Time; 30 min; Room Temperature
8. Detection; Luminescence; Viewlux plate reader
Keywords: cell viability, cytotoxicity, lymphoblastoid cell line, luminescence, NTPHTS, NTPHTS_NCGC, NIEHS, DSSTox, MLSMR, MLSCN, NIH Roadmap, qHTS, NCGC

Row | Structure (SMILES) | viability change, negative = cytotoxic [%]
1 | CC1CC(=O)O1 (stereo not given) | 1.58
2 | Nc1ccc(-c2ccc(N)c(Cl)c2)cc1Cl | -28.2
3 | [N-]=[N+]=[N-] | 3.04
4 | CCCN(CCC)c1c([N+](=O)[O-])cc(C(F)(F)F)cc1[N+](=O)[O-] | -2.84
5 | O=Cc1ccc(Cl)cc1Cl | -3.82
6 | Oc1cccc(Cl)c1 | -2.45
7 | CC(C)(C)C(O)(CCc1ccc(Cl)cc1)Cn1cncn1 (stereo not given) | -5.17
8 | Cc1coc2c1CCC(C)C2 (stereo not given) | 1.09
9 | BrC(Br)Br | -3.95
10 | CC(C)CC(C)N (stereo not given) | -1.14
11 | Nc1cccc(Cl)c1 | -8.09
12 | CCOP(=S)(OCC)Oc1nc(Cl)c(Cl)cc1Cl | -1.07
13 | O=[N+]([O-])c1cc(Cl)c(Cl)cc1Cl | -6.03
14 | CCOP(=S)(OCC)SCCSCC | -0.278
15 | CCCCNC(=O)n1c(NC(=O)OC)nc2ccccc21 | -27
16 | Nc1ccc2ccccc2c1 | -6.15
17 | C=CCc1cc(OC)c2c(c1)OCO2 | -3.3
18 | N#CC(O)c1ccccc1 (stereo not given) | 0.424
19 | CC(C)[N+](=O)[O-] | -2.67
20 | C=C(Cl)CSC(=S)N(CC)CC | -8.36

Row | Structure (SMILES) | viability change, negative = cytotoxic [%]
21 | O=NN1CCCCC1 | 2.16
22 | [O-][Cl+]O | -3.73
23 | ClCC(Br)CBr (stereo not given) | -1.08
24 | Cc1cc(C)cc(OP(=O)(Oc2cc(C)cc(C)c2)Oc2cc(C)cc(C)c2)c1 | -5.5
25 | C/C=C/CC#N | -0.245
26 | CC(=O)NNc1ccccc1 | -4.42
27 | CCOC(=O)CBr | 0.449
28 | Cc1cc(Cl)ccc1O | -8.76
29 | O=C(Cl)OCc1ccccc1 | -1.65
30 | Clc1cccc(Cl)c1 | 1.69
31 | O=[N+]([O-])c1ccccc1O | -2.66
32 | Nc1cccc2ccccc12 | -9.44
33 | ClC=CCl | -1.97
34 | O=C(O)C(Br)Br | -1.6
35 | c1ccc(Nc2ccc(Nc3ccccc3)cc2)cc1 | -10.8
36 | Cl/C=C/Cl | 1.68
37 | COP(=S)(OC)SCn1nnc2ccccc2c1=O | 2.07
38 | CC(=O)[O-].CC(=O)[O-].CC(=O)[O-].[Cr+3] | -3.65
39 | O=c1ccc(=O)[nH][nH]1 | 1.41
40 | Nc1cc(Cl)cc(C(=O)O)c1Cl | -3.6
